From PubChem
Nrf2 inh: inhibitors of Nrf2 signaling | 2.1% of 360,000 active | A549 ARE-Fluc reporter, luciferase luminescence, 18-24 h | Potency, µM (doses to about 46 µM), without a hit: at the highest dose activity change, negative = inhibition, usual class: inhibitors; further: on the % scale 0 is the no-effect control and ±100 the full control effect; nearly all actives have a fitted effect of over 60% in size
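Nrf2 activity is the BugLite luminescence, read 15 min after reagent at room temperature, following CellTiter-Fluor cytotoxicity readout (30 min, 37C). Compound titrations were applied for 18-24 h to 5000 A549 ARE_Fluc cells/well in 5% FBS OPTI-MEM.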
rTrxR1 inhibitor: rat TrxR1 inhibition; O89049; recombinant rTrxR1, NADPH fluorescence consumption, selenite substrate; Potency, µM (doses to about 114 µM), for inactives: at the highest dose activity change, negative = inhibition, usual class: inhibitors; 1% of 390,000 active; further: on the % scale 0 is the no-effect control and ±100 the full control effect; nearly all actives have a fitted effect of over 65% in size
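Rat TrxR1 (90 nM in the dispensed reagent) was pre-reduced with 400 uM NADPH for 5 min at room temperature, then incubated with compound for 15 min. After 400 uM selenite was added, NADPH fluorescence (Ex 340/Em 450 nm) was followed for 8 min.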
Nrf2 activator: activators of Nrf2 (ARE) signaling; Potency, µM (doses to about 46.1 µM), inactives show at the top dose activation, hits mostly activators; AREc32 ARE-luciferase reporter (MCF7-derived line), luminescence, 24 h; 0.31% of 410,000 active; further: % of control where 0% means no effect; nearly all actives have a fitted effect of over 65% in size
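Steps: seed AREc32_Fluc cells (1000/well, 5% FBS OPTI-MEM); incubate overnight at 37 deg C; add 23 nL compound; incubate 24 hr; add Steady-Glo; hold 30 min RT; read luminescence.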
TrxR1 substrate: rat thioredoxin reductase 1 substrate activity. purified TrxR1 substrate turnover, NADPH consumption readout. Potency, µM (doses to about 114 µM), inactives show at the top dose activity change, negative = substrate turnover. 0.01% of 390,000 active. AID 588456; further: on the % scale 0 is the no-effect control and ±100 the full control effect; nearly all actives have a fitted effect of over 50% in size
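Rat TrxR1, dispensed at 90 nM, was prereduced with 400 uM NADPH (final) for 5 min at ~22 deg C, then incubated with compound 15 min before 400 uM selenite. A first-read NADPH fluorescence drop versus no-compound background flagged substrates.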
A549 tox: kills or reduces viability of A549 cells in Nrf2 counter-screen. A549 ARE-Fluc cells, CellTiter-Fluor viability, 18-24 h. AID 504648. Potency, µM (top dose mostly 46 µM), inactives show top-dose activity change, negative = cytotoxicity, hits mostly inhibitors. 0.16% of 390,000 active; further: on the % scale 0 is the no-effect control and ±100 the full control effect
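A549 ARE_Fluc cells in 5% FBS OPTI-MEM were exposed to compounds in concentration-response for 18-24 h at 37 deg C. Viability was read by CellTiter-Fluor fluorescence (Ex 405/Em 525) after 30 min, before the luciferase read.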
GALK inhibitor: inhibitors of human galactokinase; P51570; Purified GALK, Kinase-Glo residual ATP luminescence; Potency, µM (series often up to 57.5 µM), without a hit: top-dose activity change, negative = inhibition, hits mostly inhibitors; 0.007% of 270,000 active; AID 1868; further: on the % scale 0 is the no-effect control and ±100 the full control effect
Target sequence (P51570 whole entry, looked up): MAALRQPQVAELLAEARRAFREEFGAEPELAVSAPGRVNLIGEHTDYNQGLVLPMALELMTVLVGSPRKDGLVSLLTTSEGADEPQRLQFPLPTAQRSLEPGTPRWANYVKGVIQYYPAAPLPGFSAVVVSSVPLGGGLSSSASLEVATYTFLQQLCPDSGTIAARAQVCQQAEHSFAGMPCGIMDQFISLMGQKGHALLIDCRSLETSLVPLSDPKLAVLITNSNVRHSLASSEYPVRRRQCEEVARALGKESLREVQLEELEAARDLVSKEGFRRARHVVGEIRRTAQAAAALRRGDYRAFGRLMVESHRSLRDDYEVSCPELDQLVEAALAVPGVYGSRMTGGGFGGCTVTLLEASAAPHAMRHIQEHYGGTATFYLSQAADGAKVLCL
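The enzyme phosphorylates galactose (100 uM) using ATP (35 uM); inhibition is detected as higher residual ATP, quantified by bioluminescence after 1 h reaction at room temperature, pH 8.0.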
An asterisk follows results filed as active; ? = inconclusive; · = no result given; ! = not active in a repeat; [ ] = another dose, or the depositor's remark. An excerpt weighted towards active compounds, which were near 3% of everything screened. The call rests on the fitted dose curve; in most records, active means well fitted curve in the direction sought with a large enough effect; inconclusive means small, poorly fitted or top-dose-only effect, or another doubt; inactive means no such curve, though single readings can be large; an effect the other way counts as inactive or inconclusive. Potency means the concentration at half of the fitted maximal effect.

SMILES | Nrf2 inh | rTrxR1 inhibitor | Nrf2 activator | TrxR1 substrate | A549 tox | GALK inhibitor
CCOc1ccc(S(=O)(=O)N2CCCC(C(=O)N3CCN(c4ccccc4)CC3)C2)cc1 (configuration not stated) | 23µM* | 22% | 0% | 9% | -18% | -7%
O=C(CCl)Nc1ccccc1C(=O)c1ccccc1 | -23% | 20µM* | 5% | -10% | -9% | 6%
CCOc1ccc(-c2cccc(NS(=O)(=O)c3ccc(Cl)s3)c2)nn1 | · | 10%[57.1 µM] | 1% | -2%[57.1 µM] | 6% | ·
Cn1c2cc(Br)sc2c2cnn(Cc3ccccc3F)c(=O)c21 | 3% | · | · | · | -3% | ·
O=C1/C(=C\c2cc(Cl)c(O)c(Cl)c2)SC(=S)N1Cc1ccccc1 | 18µM* | -18% | 0% | -12% | -24% | ?
Cc1ccc[n+](CC(=O)c2ccc(Br)cc2)c1 | 23µM* | -14% | 1% | -12% | -4% | -1%
Cc1ccc(N2C(=O)CC(Sc3ccccc3C(=O)O)C2=O)c([N+](=O)[O-])c1 (configuration not stated) | 4% | 79µM* | 2%[9.22 µM] | -3% | -2% | 4%
O=C(C1=C[C@@H](c2csc3ccccc23)C[C@@H](OCc2ccc(CO)cc2)O1)N1CCN(Cc2ccccc2)CC1 | 16µM* | -25% | 6% | 2% | -15% | -1%
CCNC(=O)C1(C)CCN(C(=O)c2ccc(C)c(F)c2)C1 (configuration not stated) | · | · | 1% | · | · | ·
COc1ccc(CCNC(=O)CS(=O)(=O)Cc2nc(-c3cccc(Cl)c3)oc2C)cc1OC | -22% | -6% | 0% | -6% | -15% | ·
O=C1C(=C(c2ccccc2)c2ccccc2)Nc2ccccc21 | ? | -10% | 13µM* | -10% | ? | -2%
COc1ccc(/C=C2/SC(=S)N(Cc3ccccc3)C2=O)cc1O | ? | 2% | 0% | -2% | ? | ·
COc1ccc(-c2oc3ncn(CCN4CCOCC4)c(=N)c3c2-c2ccc(OC)cc2)cc1 | 16µM* | 4% | 0% | 8% | -23% | -5%
CCc1ccccc1NC(=O)Cn1nnc(C(=O)NCc2ccco2)c1N | 8% | 16% | 0% | 0% | -8% | ·
Cc1cc2n(n1)C(c1ccc(O)cc1)Nc1ccccc1-2 (configuration not stated) | 18µM* | ? | 1% | 6% | · | 7%
O=C(c1ccc2c(c1)N(Cc1cccc(Cl)c1)C(=O)c1ccccc1S2=O)N1CCN(c2cccc(C(F)(F)F)c2)CC1 (configuration not stated) | · | 31%[57.1 µM] | 1% | -2%[57.1 µM] | -6% | ·
CCc1noc(C)c1C(=O)Nc1nc(-c2cc(OC)ccc2OC)cs1 | -11% | 8% | 3% | -5% | 2% | ·
CC1=C(C(=O)OC2CCCCCC2)C(c2c(F)cccc2Cl)CC(=O)N1 (configuration not stated) | ? | -22% | 0% | -19% | 5% | ·
Cc1ccc(NS(=O)(=O)c2cc3c(cc2F)NC(=O)CC3)cc1C | -24% | · | · | · | 1% | ·
COc1cccc(C2C(C(=O)c3cc4ccccc4o3)=C(O)C(=O)N2CCN2CCOCC2)c1 (configuration not stated) | ? | ? | 4% | 2%[57.1 µM] | -14% | -2%
O=C(O)c1ccc(N=NNc2cccc([N+](=O)[O-])c2)cc1 | ? | 16% | 11% | -5% | 1% | -2%
CC1(c2ccccc2)O[C@@H]2C[C@H]3[C@@H]4CCC5=CC(=O)C=C[C@]5(C)[C@@]4(F)[C@@H](O)C[C@]3(C)[C@]2(C(=O)CO)O1 (some centres not stated) | 0.026µM* | 9% | 3% | -8% | -5% | -3%
Cc1ccccc1N1CCN(c2ncnc3c2cnn3Cc2ccc(Cl)cc2)CC1 | 18µM* | 21% | 8% | 24% | -6% | -3%
CCCN(CC(=O)Nc1cc(Cl)ccc1Cl)C(=O)/C=C/c1ccco1 | -19% | -2%[57.1 µM] | 11µM* | -6% | 1% | 0%
COC(=O)c1ccc(NS(=O)(=O)c2cc3c4c(c2)CCC(=O)N4CCC3)cc1 | 23µM* | ? | 5% | -20% | 0% | ·
SMILES | Nrf2 inh | rTrxR1 inhibitor | Nrf2 activator | TrxR1 substrate | A549 tox | GALK inhibitor
CCn1nnnc1NCc1ccc(OCc2ccc(F)cc2Cl)c(OC)c1 | 21µM* | 42% | 0% | 6% | -7% | -2%
CN(C)c1ccc(C=c2c3ccccc3n3c2cc(-c2ccc(Cl)cc2)[n+]3C)cc1 | ? | -17% | 26% | 4% | ? | ·
CC(=O)Nc1nc(-c2ccccc2)nc(-c2ccccc2OC(C)=O)n1 | 13µM* | -4% | 23% | 2% | -25% | 1%
Cc1ccccc1Cn1c(C)c(CNCCCc2ccccc2)c(C(=O)O)c1C | -2% | 6% | 0% | 0% | 0% | ·
Cc1c(C(=O)NCc2cccnc2)oc2ccc(S(=O)(=O)N3CC(C)CC(C)C3)cc12 (configuration not stated) | -5% | 8% | 0% | -10% | 0% | 0%
COc1cccc(/C(O)=C/C(=O)C(=O)Nc2ccc(S(=O)(=O)NC(C)=O)cc2)c1 | 8% | 22µM* | 0% | -19% | 8% | ·
CCOC(=O)C1(C)Oc2ccccc2C(c2ccc(OC)cc2)=C1C(=O)OC (configuration not stated) | ? | 6% | 4% | -4% | 3% | ·
O=C(Nc1ccc(Cl)cc1)C1CCN(S(=O)(=O)c2ccc(Br)s2)CC1 | 23µM* | 14% | 9% | 3% | -26% | ·
COc1ccc(N(C(=O)c2ccncc2)S(=O)(=O)c2ccc3c4c(cccc24)C(=O)N3C)cc1 | ? | -33%[57.1 µM] | 0% | -5%[57.1 µM] | -4% | -1%
CCOC(=O)c1cnc2ccc(OC)cc2c1Nc1cccc(C(C)=O)c1 | 16µM* | 5% | 8% | -4% | ? | ·
Cc1ccc(Cc2c(C)nc3c(-c4ccccc4)c(C)[nH]n3c2=O)cc1 | 1% | 12% | 0% | 6%[11.4 µM] | -10% | ·
Cc1c(C2=CCN(S(=O)(=O)c3ccc(CC(C)C)cc3)CC2)c2ccccc2n1CC(=O)N1CCCC1 | 11% | -21% | -1% | -9% | 5% | ·
COc1ccc(C(=O)NCCn2cc(SCC(=O)Nc3nnc(C)s3)c3ccccc32)cc1 | 10µM* | 7% | 2% | 4% | -12%[1.84 µM] | ·
Cc1ccc(NC(=O)CCS(=O)(=O)c2cc3c(cc2Cl)NC(=O)CO3)cc1 | -13% | 21% | 0% | -6% | -3% | -7%
COc1cc2nc(CCNCc3ccccc3)nc(NC3CCN(C)CC3)c2cc1OC | · | ? | · | -4% | · | ·
Cc1occc1C(=O)O/N=C(\N)c1ccc(Cl)cc1 | ? | 5%[57.1 µM] | 6.3µM* | 11%[57.1 µM] | 3% | ·
CNS(=O)(=O)c1cccc(C(=O)OCC(=O)c2ccc3c(c2)OCCO3)c1 | 21µM* | 12% | 0% | -2% | -8% | ·
C(=N\Nc1nncc2ccccc12)/c1ccccc1 | ? | 8%[57.1 µM] | 11µM* | 16%[57.1 µM] | 4% | -1%
O=C(NCCc1csc(-c2cccc(F)c2)n1)c1ccc(Br)o1 | · | 16%[57.1 µM] | 4% | -4%[57.1 µM] | ? | ·
